Laboratory results from PubChem BioAssay (NCATS).
Records with an inconclusive call do not appear. A call without a number means that no potency is given here. Calls of active or inactive are those of the source. Calls follow the shape of the dose curve; as a rule, active = well fitted curve in the direction sought with a large enough effect; inconclusive = small, poorly fitted or top-dose-only effect, or another doubt; inactive = no such curve, though single readings can be large; an effect the other way counts as inactive or inconclusive.

Tests used:
[1] = biological target: Protein phosphatase 1D (Homo sapiens) (UniProt O15297); assay: Rhodamine-PBP qHTS Assay for Modulators of WT P53-Induced Phosphatase 1 (WIP1) (AID 1347425); conditions: recombinant WIP1, Rhodamine-PBP phosphate fluorescence, real-time; series mostly up to 57.5 µM
How it was run: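 The read-out is the change in Rhodamine-PBP fluorescence (f1 - f0, ex 525/em 598 nm) as Pi is released, read each minute for 11 min. Final reaction: 5 nM WIP1, 10 uM phosphopeptide VEPPL-pS-QETFS, 10 uM Rh-PBP, 50 mM Tris-HCl pH 7.5, 30 mM MgCl2. Compound was preincubated with enzyme for 1 hour at room temperature.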

[2] = Primary qHTS for inhibitors of La Crosse Virus (LACV) - induced cell death in SH-SY5Y cells (AID 1508616); conditions: SH-SY5Y LACV cytopathicity rescue, ATP luminescence, 6 d; series mostly up to 4.29 µM;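 also: top concentration of the series differs between compounds; higher means more rescue of cells from virus-induced death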
How it was run: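 Rescue of virus-induced death was read as ATPLite luminescence after 6 days at 37C, scaled between DMSO wells with LACV and without virus. Cells were SH-SY5Y, 6000/well, infected at 0.01 MOI after compound addition.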

[3] = biological target: Calcium and integrin-binding protein 1 (Homo sapiens) (UniProt Q99828); assay: Primary qHTS for Identification of Calcium Integrin Binding Protein 1 (CIB1) Competitor (AID 1508620); conditions: CIB1-GST / FITC-alphaIIb peptide fluorescence polarization; series mostly up to 114 µM;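 also: GST tagged CIB1 binding a fluorescein labelled alphaIIb integrin peptide tracer; top concentration of the series differs between compounds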
How it was run: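 Fluorescence polarization competition: GST-tagged CIB1 (1 uM final) preincubated with compound 15 min at room temperature, then FITC-labelled alphaIIb peptide (100 nM final) added. After 15 min at room temperature, polarization read at Ex 480/Em 540.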

Chain of Protein phosphatase 1D (Homo sapiens) (O15297 whole entry, looked up): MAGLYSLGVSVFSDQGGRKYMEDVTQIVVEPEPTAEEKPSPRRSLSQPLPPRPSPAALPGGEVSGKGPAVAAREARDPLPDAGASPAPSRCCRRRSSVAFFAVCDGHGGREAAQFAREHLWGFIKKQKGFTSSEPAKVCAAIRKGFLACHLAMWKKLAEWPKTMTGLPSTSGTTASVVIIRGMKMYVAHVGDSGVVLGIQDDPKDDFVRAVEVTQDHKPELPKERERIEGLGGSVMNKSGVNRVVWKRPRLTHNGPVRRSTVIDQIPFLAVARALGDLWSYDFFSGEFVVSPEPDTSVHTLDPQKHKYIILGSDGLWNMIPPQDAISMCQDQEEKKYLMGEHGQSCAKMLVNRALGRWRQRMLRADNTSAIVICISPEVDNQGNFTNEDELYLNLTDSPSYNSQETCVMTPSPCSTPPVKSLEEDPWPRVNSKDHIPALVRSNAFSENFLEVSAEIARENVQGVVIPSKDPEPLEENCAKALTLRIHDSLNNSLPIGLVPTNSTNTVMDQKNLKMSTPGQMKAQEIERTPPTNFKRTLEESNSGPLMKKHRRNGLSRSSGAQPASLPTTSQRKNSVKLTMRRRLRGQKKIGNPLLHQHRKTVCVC
Chain of Calcium and integrin-binding protein 1 (Homo sapiens) (Q99828 whole entry, looked up): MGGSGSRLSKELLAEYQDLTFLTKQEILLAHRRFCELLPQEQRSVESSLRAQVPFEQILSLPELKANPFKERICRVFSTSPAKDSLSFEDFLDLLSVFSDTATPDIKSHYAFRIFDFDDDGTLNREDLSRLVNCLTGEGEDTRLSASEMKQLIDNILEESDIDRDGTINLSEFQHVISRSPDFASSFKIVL

| SMILES | outcome [1] | outcome [2] | Potency [3] |
| --- | --- | --- | --- |
| O=C(O)C(Cc1cc(I)c(O)c(I)c1)c1ccccc1 (stereo not given) | inactive | inactive | inactive |
| CCC(Cc1c(I)cc(I)c(N)c1I)C(=O)O (stereo not given) |  | inactive | inactive |
| FC1(F)C(F)(F)C(F)(F)C2(F)C(F)(F)C(F)(F)C(F)(F)C(F)(F)C2(F)C1(F)F (stereo not given) | inactive | inactive | inactive |
| O=C1OC2(c3ccccc31)c1cc(Br)c(O)c(Br)c1Oc1c2cc(Br)c(O)c1Br |  |  | inactive |
| CCN(CC)CCOc1ccccc1C(=O)CCc1ccccc1 | inactive | inactive | inactive |
| CC1(COc2ccc(CC3SC(=O)NC3=O)cc2)CCCCC1 (stereo not given) |  | inactive | inactive |
| CC[C@H](c1ccc(O)cc1)[C@@H](CC)c1ccc(O)cc1 |  | inactive | inactive |
| CCCCCCCC/C=C\CCCCCCCCN | inactive | inactive | inactive |
| NS(=O)(=O)c1cc2c(cc1Cl)NC(CC1CCCC1)NS2(=O)=O (stereo not given) |  | inactive | inactive |
| CCCCC(CC)CN1CN(CC(CC)CCCC)CC(C)(N)C1 (stereo not given) | inactive | inactive | inactive |
| NC(N)=NN=C(/C=C/c1ccc([N+](=O)[O-])o1)/C=C/c1ccc([N+](=O)[O-])o1 |  |  | inactive |
| C=C1c2cccc(O)c2C(O)=C2C(=O)[C@]3(O)C(O)=C(C(N)=O)C(=O)[C@@H](N(C)C)[C@@H]3[C@@H](O)[C@H]12 |  | inactive |  |
| Cc1cc(C)cc(OCC2CNC(=O)O2)c1 (stereo not given) | inactive |  | inactive |
| O=C(c1ccc(F)cc1)C1CCN(CCn2c(=S)[nH]c3ccccc3c2=O)CC1 | inactive |  | inactive |
